Bioassay records (PubChem BioAssay)
VACV Venus inh – inhibitors of vaccinia virus (Venus reporter); Vaccinia virus Venus reporter expression, fluorescence; Potency, µM (series often up to 36.5 µM), inactives show at the top dose activity change, negative = inhibition, usual class: inhibitors; 330,000 compounds, 0.46% hits; calls by dose curve; tested in A549 cells; note: potency is the fitted concentration of half-maximal effect; nearly all actives have a fitted effect of over 30% in size
FMDV inh – blocks foot and mouth disease virus. FMDV antiviral cell-based qHTS. 410,000 compounds, 1.2% hits. AID 1159524. Potency, µM (titrated, usually from 57.9 µM), inactives show at the top dose activity change, negative = inhibition, hits mostly inhibitors; calls by dose curve; tested in HEK293T cells; note: read-out not given here; potency is the fitted concentration of half-maximal effect; nearly all actives have a fitted effect of over 45% in size
HCV inhibitor – inhibitors of hepatitis C virus infection | Huh7.5.1 HCVcc-Cre infection, luciferase reporter, 44 h | Potency, µM (highest dose often 41.8 µM), for inactives: top-dose activity change, negative = inhibition, actives largely listed as inhibitors | 340,000 compounds, 3.4% hits; note: potency is the fitted concentration of half-maximal effect
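After 44 h co-culture of compound, cells and HCVcc-Cre (~0.5 moi), substrate is added for 15 min at room temperature and luciferase measured over 15 sec. Cells were seeded at 1,000/well and pre-cultured 4 h.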
HCMV inh – inhibitors of human cytomegalovirus; HFF cells, HCMV-luciferase reporter, 72 h; stronger effect = lower value; activity change, negative = inhibition, % at 57.5 µM; 410,000 compounds, 4.5% hits; AID 1259415; in the data active = activity change below about -60%; inconclusive = no clear call, values can overlap the other calls; inactive = above about -39%
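Human foreskin fibroblasts infected with luciferase-reporter HCMV at MOI 1 PFU/cell, compounds at two doses. Luciferase measured 72 h post infection; normalized to buffer-only basal and Salinomycin (10uM) controls.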
FBPA Giardia inh – inhibitors of Giardia lamblia fructose-1,6-bisphosphate aldolase; AID 2451; 290,000 compounds, 0.71% hits; purified Giardia FBPA; Potency, µM (titrated, usually from 59.6 µM), inactives show at the highest dose activity, negative = inhibition, actives largely listed as inhibitors; note: potency is the fitted concentration of half-maximal effect; nearly all actives have a fitted effect of over 55% in size
Target sequence (A8B2U2 whole entry, looked up): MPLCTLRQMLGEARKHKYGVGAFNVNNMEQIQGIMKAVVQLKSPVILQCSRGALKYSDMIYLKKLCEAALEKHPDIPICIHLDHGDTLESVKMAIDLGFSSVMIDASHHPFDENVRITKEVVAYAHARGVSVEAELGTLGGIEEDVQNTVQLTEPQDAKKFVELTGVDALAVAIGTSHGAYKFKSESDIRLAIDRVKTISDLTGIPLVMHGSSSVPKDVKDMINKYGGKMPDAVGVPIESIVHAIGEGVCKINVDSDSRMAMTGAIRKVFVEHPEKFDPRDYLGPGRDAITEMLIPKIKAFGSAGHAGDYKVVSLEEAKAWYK
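Giardia FBPA (40 nM reagent) was preincubated 10 min at RT with compound (up to 57.5 uM final), then substrate plus GAPDH/TPI/NAD/arsenate coupling system with diaphorase/resazurin was added; resorufin fluorescence (525/598 nm) was read after 20 min.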
Vaccinia mCherry – inhibitors of vaccinia virus infection (mCherry reporter signal); Vaccinia virus mCherry reporter infection, fluorescence; Potency, µM (doses to about 36.5 µM), without a hit: at the highest dose activity change, negative = inhibition, hits mostly inhibitors; 310,000 compounds, 0.63% hits; calls by dose curve; tested in A549 cells; note: potency is the fitted concentration of half-maximal effect; nearly all actives have a fitted effect of over 35% in size
* = called active by the depositor; i = inactive; ? = inconclusive; . = not tested or not shown; [ ] = another dose, or the depositor's remark. In the library only some 7.5% were active in any assay of this set; here they are far more common. Unless noted, calls come from the whole dose curve; as a rule, active = well fitted curve in the direction sought with a large enough effect; inconclusive = small, poorly fitted or top-dose-only effect, or another doubt; inactive = no such curve, though single readings can be large; an effect the other way counts as inactive or inconclusive. % is set by controls: 0 for no effect and ±100 for the full control effect.

SMILES	VACV Venus inh	FMDV inh	HCV inhibitor	HCMV inh	FBPA Giardia inh	Vaccinia mCherry
CC1CCN(C(=O)c2ccc(NS(=O)(=O)c3ccc4[nH]c(=O)[nH]c4c3)cc2)CC1	3%	-15%	?	-98*	.	i
NC(=O)CC(NC(=O)c1cccc(Br)c1)c1ccc(N2CCN(c3ccc(F)cc3)CC2)c([N+](=O)[O-])c1 (stereo not given)	-21%	-27%	3%	-1	5%	i
COc1cc2c(cc1OC)C(c1cc3ccccc3oc1=O)=NC(C)(C)C2	-26%	-12%	?	-98*	3%	.
CCc1c(C)c(C#N)c2nc3ccccc3n2c1NC	-12%	-20%	0%	-25	10%	-8%
Cc1nc2c([N+](=O)[O-])c(C)c(C)cc2[nH]1	-13%	1%	0%	-15	-13%	-15%
O=C(Nc1cccc(Br)c1)c1ccc(Cl)c(S(=O)(=O)N2CCOCC2)c1	?	.	4µM*	-98*	3%	?
COc1ccc(/C=C/C=C2C(=O)NC(=S)NC2=O)cc1	2%	40µM*	?	7	.	-12%
COc1ccc(C(=O)ON=C2C=C(C)C(=O)C(C)=C2)cc1	12%	2%	14%	-76*	?	-1%
N=C1C=CC(=C(c2ccc(N)cc2)c2ccc(N)cc2)C=C1	?	-47%	6.3µM*	-100*	.	?
Cc1ncsc1CCOC(=O)c1ccc(N2CCOCC2)c([N+](=O)[O-])c1	.	-1%	-4%	-61*	-3%	.
O=c1cc(CSc2ccc(Cl)cc2)nc(-c2ccccn2)[nH]1	?	?	?	-61*	0%	?
CC(=O)c1ccc(-n2c(SCC(=O)c3c[nH]c4ccccc34)nc3ccccc3c2=O)cc1	-24%	0%	?	-88*	-2%	-7%
Cc1ccc(OCC(=O)Nc2ccc(N3CCN(S(C)(=O)=O)CC3)cc2)cc1C	-5%	-14%	15%	12	7%	6%
CCOC(=O)c1c(NC(=O)c2nn(C)cc2[N+](=O)[O-])sc(C)c1C	0%	6%	3.5µM*	66	0%	-20%
Cc1cc(C(=O)COC(=O)Cc2n[nH]c(=O)c3ccccc23)c(C)n1-c1ccc2c(c1)OCCO2	?	?	-27%	-77*	-16%	?
CCCSc1cc(N2CCCC2)nc(-c2ccccc2)n1	-5%	-4%	-18%	-1	3%	.
Cc1ccc(N2C(=O)CSC23C(=O)N(CC(=O)NCCc2ccccc2)c2ccccc23)cc1 (stereo not given)	-15%	-7%	.	14	.	-5%
COc1ccc2c(c1)OC(C)CN(CCNC(=O)C1CCOC1)C2 (stereo not given)	7%	11%	.	.	.	-4%
O=C(CNC(=O)c1ccccc1O)N/N=C/c1cc(Br)ccc1OC(=O)/C=C/c1ccco1	-22%	-30%	?	-74*	1%	?
COC(=O)C(NC(=O)OCc1ccccc1)(c1ccc(Cl)cc1)C(Nc1ccccc1)c1ccccc1 (stereo not given)	.	.	.	24	.	.
Cc1ccccc1OCC(O)COc1ccccc1C	-7%	16%	-22%	-100*	.	i
O=C(CCN1N=C(c2ccccc2)CCC1=O)NC1CCCC1	.	-10%	5%	-15	10%	.
Oc1ccc(-c2csc(Nc3ncccn3)n2)c(O)c1	-4%	32%	13%	300	-11%	?
CCOC(=O)c1c(C)[nH]c(C)c1C(=O)COC(=O)c1ccccc1O	-5%	-20%	-7%	-2	-11%	i
O=C(CSc1nc(=O)n(CCN2CCOCC2)c2c1CCC2)Nc1cccc(Cl)c1	-3%[7.34 µM]	0%	.	14	.	-1%[7.34 µM]
SMILES	VACV Venus inh	FMDV inh	HCV inhibitor	HCMV inh	FBPA Giardia inh	Vaccinia mCherry
CCN(CC)C(=O)c1ccc(-c2nnc(OC)c3ccccc23)cc1	0%[7.34 µM]	-9%	-1%	-66*	-1%	-12%[7.34 µM]
C1CCN2C[C@H]3C[C@H](CN4CCCCC34)C2C1 (stereo not given in full)	-10%	-3%	.	.	2%	-17%
COc1ccc(NC(=O)N[C@H]2CC[C@@]34CCCN3C(=O)CCC[C@H]4C2Cc2ccccc2)cc1 (stereo not given in full)	.	.	.	5	.	.
O=C(Nc1ccc(Cl)cc1)c1ccc(CN2CCc3ccccc3C2)cc1	.	-4%	1.6µM*	-19	-7%	.
COCCn1c(=N)c(C(=O)NCC2CCCO2)cc2c(=O)n3ccccc3nc21 (stereo not given)	-2%	-22%	.	-18	.	11%
CC(C)c1ccc2c(c1)CC[C@H]1[C@](C)(CN)CCC[C@]21C	-30%	?	?	-98*	-1%	?
CCCCOc1ccc(C(=O)N2CCCC2)cc1	.	24%	1%	110	3%	.
COc1cc(Cl)c(C)cc1NC(=O)COC(=O)C1=COCCO1	-9%	2%	?	-13	.	-10%
CC(C)CN(CCCNC(=O)c1cn(C)c2ccc(S(=O)(=O)N(C)C3CCCCC3)cc2c1=O)CC(C)C	-1%	-4%	.	2	.	-9%
C=COC(=O)CSc1nc(-c2cccs2)ccc1C#N	.	10%	3%	40	-7%	.
CCN(C/C=C/C#CC(C)(C)C)Cc1cccc(OCc2cc(-c3ccsc3)cs2)c1	.	.	.	.	-5%	.
CC(C)C(NS(C)(=O)=O)c1nnc2n1CCN(Cc1ccc(C#CC(C)(C)O)cc1)CC2 (stereo not given)	-3%	0%	.	.	.	-13%
COc1cccc(OCC(=O)Nc2ccncc2)c1	-11%	-13%	-21%	-24	1%	i
COc1ccc(C2CC(c3ccc(Cl)cc3)=NN2c2ccc(S(N)(=O)=O)cc2)cc1 (stereo not given)	?	0%	?	13	.	?
CS(=O)(=O)c1nc(S(=O)(=O)c2ccc(Cl)cc2)c(N2CCCCC2)s1	-20%[7.34 µM]	29%	-11%	?	.	i[7.34 µM]
C#CCOCCOCCOCCNc1nc(N2CCN(C(=O)CCCCCCCCCCNC(=O)[C@H](CCCCN)n3cc(C[C@@H](C)CC)nn3)CC2)nc(N2CCN(C(=O)CCCCCCCCCCNC(=O)[C@@H]([C@H](C)O)n3cc(C)nn3)CC2)n1	7.9µM*	?	?	.	.	11µM*
CC(C)(C)c1ccc(C(=O)NCCc2csc(-c3ccc(Cl)cc3)n2)cc1	1%	-13%	.	-11	.	-17%
O=C1/C(=C/c2ccc([N+](=O)[O-])cc2)C=C(c2ccccc2)N1c1ccccc1	-10%	.	3%	-21	3%	i
O=C(N=Nc1c(O)[nH]c2ccccc12)c1cccc(S(=O)(=O)N2CCCCC2)c1	-5%	-9%	4%	-4	-6%	i
